DAX1 inh-1 – DAX1 (NR0B1) inhibition, primary screen; HEK293T StAR-luciferase reporter, SF-1/DAX-1 repression relief; inhibition, % at 6.8 µM; actives 1.1% (n = 370,000);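 active = inhibition above the mean over all tested compounds plus 3 SD, cut at about 3.6% in these data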;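 note: 0% = DAX-1 cells with DMSO and 100% = cells lacking DAX-1 with DMSO; higher inhibition means more luminescence from relief of DAX-1 repression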
DAX1 inh-2 – inhibitors of human orphan nuclear receptor DAX1 (NR0B1) | actives 0.99% (n = 340,000) | P51843 | inhibition, % at 6.75 µM | HEK293 Gal4-DAX1 luciferase reporter, luminescence;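 active = inhibition above the mean over all tested compounds plus 3 SD, cut at about 4.2% in these data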;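 note: 0% = DAX1-transfected cells with DMSO and 100% = empty-vector control cells with DMSO; inhibition shows as a rise in luminescence from relieved DAX1 repression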
Target sequence (P51843 207-470 limits assumed): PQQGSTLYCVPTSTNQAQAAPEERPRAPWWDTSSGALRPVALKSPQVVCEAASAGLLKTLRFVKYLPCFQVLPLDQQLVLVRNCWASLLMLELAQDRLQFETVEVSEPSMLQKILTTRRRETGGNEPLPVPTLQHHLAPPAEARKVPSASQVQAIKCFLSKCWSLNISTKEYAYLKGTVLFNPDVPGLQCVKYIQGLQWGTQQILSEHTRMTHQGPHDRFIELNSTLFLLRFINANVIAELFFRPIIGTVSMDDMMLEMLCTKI
hgDAF-12 ag – activates the H. glycines DAF-12 receptor ligand-binding domain. actives 1.8% (n = 370,000). activation, % at 6.8 µM. HEK293 GAL4-hgDAF12 UAS-luciferase reporter, agonist luminescence; normalized to butyrate control. AID 687014;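 active = activation above a cutoff set at the mean of all screened compounds plus 3 SD, cut at about 10% in these data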;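 note: 0% = DMSO wells and 100% = sodium butyrate wells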
hcDAF-12 act – activators of H. contortus DAF-12 nuclear receptor; actives 1.4% (n = 370,000); activation, % at 6.8 µM; AID 652067; HEK293 hcDAF-12 lit1-tk-luc reporter, luminescence; 0% DMSO, 100% Δ7-dafachronic acid;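 active = activation above the mean of all tested compounds plus 3 SD, cut at about 5.5% in these data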;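 note: 100% = response to 3 µM Δ7-dafachronic acid high control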
ssDAF12 agonist – activators of S. stercoralis DAF-12 nuclear receptor; HEK293 ssDAF-12/GRIP1 lit1-tk-luc reporter, luminescence; % of 3 µM dafachronic acid response; activation, % at 6.8 µM; actives 1% (n = 370,000); AID 652126;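 active = activation above the mean over all tested compounds plus 3 SD, cut at about 0.9% in these data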;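 note: 0% = DMSO-only wells and 100% = 3 µM delta7-dafachronic acid wells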
SMARCA2 act – activators of SMARCA2 function. MG213 cells, MMTV-luciferase reporter, dexamethasone, overnight. actives 1% (n = 370,000). activation, % at 9.1 µM; in the data active = activation above about 7.8%;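 note: 0% = vehicle wells and 100% = reference activator wells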
LXRb hcDAF ctr – activates human LXR-beta, counter-screen for hcDAF-12 agonists. shares compounds with hcDAF-12 act. HEK293 Gal4-LXR tk-luc reporter, luminescence, 24 h; normalized: DMSO 0%, positive control 100%. activation, % at 6.8 µM. 3,400 tested, under 10 active. AID 743027;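 active = mean percent activation of the reporter above a cutoff set as the average over tested compounds plus their standard deviation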
Target sequence (P55055 whole entry, looked up, the tested form may be a part): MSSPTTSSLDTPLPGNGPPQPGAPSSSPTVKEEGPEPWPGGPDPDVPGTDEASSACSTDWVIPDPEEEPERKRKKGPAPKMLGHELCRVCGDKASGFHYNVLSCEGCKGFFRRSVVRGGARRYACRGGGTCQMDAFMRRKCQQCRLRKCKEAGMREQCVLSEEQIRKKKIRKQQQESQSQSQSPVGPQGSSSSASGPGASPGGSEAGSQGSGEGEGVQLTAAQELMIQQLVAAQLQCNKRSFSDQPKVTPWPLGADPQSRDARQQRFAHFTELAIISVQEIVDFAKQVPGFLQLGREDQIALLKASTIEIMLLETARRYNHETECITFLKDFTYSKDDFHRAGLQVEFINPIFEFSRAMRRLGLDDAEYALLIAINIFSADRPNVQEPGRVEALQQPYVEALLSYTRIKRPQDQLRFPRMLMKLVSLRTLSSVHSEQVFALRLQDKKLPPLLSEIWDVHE
hcDAF12 conf – confirmation of H. contortus DAF-12 agonists. shares compounds with hcDAF-12 act. HEK293 hcDAF-12 lit1-tk-luc reporter, luminescence; % of Δ7-dafachronic acid response. activation, % at 6.8 µM. actives 61% (n = 3,400);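 active = mean activation across triplicate tests above the threshold derived from the earlier primary screen, cut at about 5.5% in these data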;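 note: 0% = DMSO only wells and 100% = 3 µM Δ7-dafachronic acid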
hgDAF12 conf – hgDAF-12 agonism, confirmation assay. shares compounds with hgDAF-12 ag. actives 80% (n = 3,300). HEK293 GAL4-hgDAF12 luciferase reporter, agonist mode; percent of butyrate response. activation, % at 6.8 µM;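 active = mean activation over triplicate wells above the hit cutoff derived from the earlier primary screen, cut at about 11% in these data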;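 note: 0% = DMSO low control and 100% = 2 mM sodium butyrate high control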
LXR ag 2 – activates human LXR-beta, counter-screen for DAF-12 agonists | shares compounds with hgDAF-12 ag | HEK293 Gal4-LXR luciferase reporter, 24 h | activation, % at 6.8 µM | 3,300 tested, under 10 active;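 active = mean activation of the triplicate above a set limit carried over from the primary screen, none filed active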
* marks the source's active call; other numbers are inactive results; · = no result given; ! = not active in a repeat. Only some compounds are listed: those with a hit (about 4.8% of all), similar ones and a draw of the others.

SMILES | DAX1 inh-1 | DAX1 inh-2 | hgDAF-12 ag | hcDAF-12 act | ssDAF12 agonist | SMARCA2 act | LXRb hcDAF ctr | hcDAF12 conf | hgDAF12 conf | LXR ag 2
Cc1ccc(-c2nc3cc(N)ccc3o2)cc1Br | 1 | 3 | 15* | 6.7* | 0 | -1 | 2 | 8.0* | 19* | 1
COCCNS(=O)(=O)c1ccc2c(c1)C(=O)c1cc(S(=O)(=O)NCCOC)ccc1-2 | -1 | 0 | -2 | -1 | -1 | -3 | · | · | · | ·
Cc1ccc(-c2nnc(NC3CCCC3)s2)cc1 | 2 | 4 | 15* | 9.2* | 0 | 4 | 1 | 3 | 19* | 1
CCN(c1ccc(OC)cc1)S(=O)(=O)N1CCCC(C(=O)NC(C)c2ccccc2)C1 (stereo not given) | 0 | · | 0 | -1 | -1 | 1 | · | · | · | ·
COCCC1CCCCN1C(=O)c1ccc2nc(Cc3ccccc3F)oc2c1 (stereo not given) | 3.9* | 1 | 14* | 5.6* | 0 | 7 | · | · | 12* | 1
O=C1NC(=S)NC1=Cc1ccc(Cl)cc1Cl | -1 | 1 | 0 | -1 | -1 | -3 | · | · | · | ·
NC(=O)c1ccc(NC(=O)c2ccc3c(c2)OCO3)cc1 | 3 | 3 | 6 | 4 | 0 | 5 | · | · | · | ·
O=C(Nc1nccs1)c1ccc(-c2ccc(Cl)cc2)o1 | 4.3* | 4.6* | 17* | 6.6* | 1.3* | 3 | 2 | 4 | 22* | 1
CN(C)CCCNC(=O)C[C@H]1C[C@H](C(=O)N2CCCCC2)[C@@]2(CCc3ccccc3)c3[nH]c4cc(-c5ccco5)ccc4c3CCN2C1=O | 0 | 0 | -1 | 0 | 0 | -4 | · | · | · | ·
COCCCNC(=O)/C(C#N)=C/c1cc(C)[nH]c1C | -1 | 0 | 4 | 1 | -1 | -3 | · | · | · | ·
COc1cccc(CN2CCN(Cc3nc(-c4cccc(F)c4F)oc3C)CC2=O)c1 | 0 | -1 | -1 | -1 | -1 | -1 | · | · | · | ·
COc1cccc(-n2c(Cc3cc(=O)[nH]c(=O)[nH]3)nnc2SCC(=O)NC2CCCCC2)c1 | 0 | 2 | 5 | -1 | -1 | -2 | · | · | · | ·
Cc1cc(-c2ccc(N3CCOCC3)cc2)nc2ccccc12 | 3 | 1 | 20* | 15* | 0.9* | 0 | 1 | 7.9* | 14* | 1
CCc1ccc(C(=O)COC(=O)c2cccs2)cc1 | 2 | 0 | 10 | 0 | -1 | 6 | · | · | · | ·
CC1=CN2C(=N)/C(=C/c3ccco3)C(=O)N=C2S1 | 4.0* | 3 | 16* | 10* | 1.6* | 6 | 1 | 3 | 12* | 1
O=C(/C=C\c1ccccc1)Nc1nccs1 | 3 | 1 | 20* | 8.4* | 0 | 6 | 2 | 5 | 20* | 1
COc1cccc(C(=O)Nc2nnc(SCC(=O)NC3CC3)s2)c1 | 0 | 0 | 0 | 1 | -1 | 0 | · | · | · | ·
Cc1c(C(=O)O/N=C(\N)c2ccccn2)cccc1[N+](=O)[O-] | 2 | 2 | 17* | 16* | 3.0* | 4 | 1 | 10* | 20* | 1
Fc1ccc(-c2nc3nc4ccccc4nc3n2Cc2ccco2)cc1 | 2 | 1 | 9 | 2 | 0 | 0 | · | · | · | ·
Cc1ccsc1C(=O)Nc1nc2ccccc2[nH]1 | 4.5* | -2 | 17* | 10* | 1.1* | -1 | 1 | 10* | 17* | 1
CCOC(=O)c1sc(=NC(=O)c2ccco2)n(C)c1C | 1 | 1 | 14* | 9.0* | 1 | 1 | 1 | 11* | 14* | 0
CCOc1ccc(-c2c(=O)n(O)c3ccccc3[n+]2[O-])cc1 | 3 | 1 | 21* | 7.8* | 0 | 7 | 0 | 3 | 41* | 1
CC(C)CC(NS(=O)(=O)c1cc(C(=O)O)ccc1Cl)C(=O)O (stereo not given) | 0 | 0 | -4 | 0 | -1 | -2 | · | · | · | ·
O=C1CC(c2ccc3c(c2)OCO3)Sc2nc3ccccc3n21 (stereo not given) | 0 | 0 | -4 | -2 | -2 | -1 | · | · | · | ·
CSc1ccccc1OCc1cc(C(=O)N[C@H]2CCCCNC2=O)no1 | 4.4* | 1 | 19* | 7.2* | 0 | 6 | 1 | 3 | 10 | 0
SMILES | DAX1 inh-1 | DAX1 inh-2 | hgDAF-12 ag | hcDAF-12 act | ssDAF12 agonist | SMARCA2 act | LXRb hcDAF ctr | hcDAF12 conf | hgDAF12 conf | LXR ag 2
O=C(N/N=C/c1cccs1)c1n[nH]c2c1CCC2 | 1 | 2 | 14* | 7.1* | 1.8* | 3 | 1 | 3 | 14* | 1
CCn1cc(-c2cc(C(=O)O)c3ccccc3n2)c(C)n1 | 0 | 0 | -1 | -2 | 0 | 3 | · | · | · | ·
CCOc1ccccc1Nc1nc(-c2cccnc2)cs1 | -1 | 1 | 3 | 0 | -1 | -1 | · | · | · | ·
O=C(c1cc(-c2ccc(Cl)cc2Cl)on1)N1CCCCCC1 | 3 | 4 | 16* | 8.8* | 0 | 2 | 2 | 8.3* | 18* | 1
COc1ccc(NC(=S)N/C(=N/CS(=O)(=O)c2ccccc2)c2ccccc2)cc1 | 2 | 3 | 14* | 2 | -1 | 2 | · | · | 7 | 0
CC(C)C1Cc2c(sc(NC(=S)NC(=O)c3ccccc3)c2C#N)CO1 (stereo not given) | 0 | 1 | 3 | 0 | -1 | -1 | · | · | · | ·
COC(=O)c1ccnc(SCC(=O)c2ccccc2)c1 | 2 | 2 | 18* | 3 | 1 | 4 | · | · | 14* | 0
Cc1ccc(CNc2ccc3c(c2)nc(C)n3C)cc1 | 3 | 2 | 16* | 16* | 1.3* | 5 | 1 | 6.4* | 17* | 1
O=C1CCCN1C(=O)COc1cc(F)ccc1[N+](=O)[O-] | -1 | 0 | 2 | 0 | -1 | -2 | · | · | · | ·
CCN(CCn1cccn1)C(=O)c1cc(COc2cc(C)ccc2C)on1 | 4 | 2 | 14* | 7.5* | 1.7* | 7 | 1 | 5 | 12* | 0
Cc1ccc(NC(=O)c2ccc(C)cc2)cc1 | 3 | -2 | 14* | 7.8* | 1 | 2 | 1 | 5.7* | 21* | 1
Cc1ccc(Nc2nc(-c3cccs3)cs2)nc1 | 4.0* | 2 | 15* | 13* | 1 | -3 | 2 | 14* | 9 | 1
Cc1sc2ncn(CC(=O)N3CCCCC3)c(=O)c2c1S(=O)(=O)N1CCC(C)CC1 | 0 | 1 | 2 | 0 | -1 | -5 | · | · | · | ·
